Data published in the supplement of paper PMC6897291.
Counter-ions that a name gives are not always drawn.

Test system: RIVA
Experiment: growth inhibition by drug alone (1 - RLU/untreated control) (fraction); higher = stronger inhibition
Conditions: 100 nM; time (day): 3; 177Lu-lilotomab satetraxetan 0 ug/ml
In short: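 RIVA or U-2932 cells, untreated or pretreated 18 h with a radiolabelled anti-CD37 antibody conjugate (~600 MBq/mg; 0.5 µg/ml RIVA, 1 µg/ml U-2932), were washed and seeded at 3,000 cells/well on plates pre-printed with the Selleck Cambridge Cancer Compound library. Doses were 10/100 nM (RIVA) or 10/1,000 nM (U-2932). RealTime-Glo luminescence was read daily from day 3 after 1 h at 37°C. Growth inhibition is 1 − RLU/mean of 48 untreated no-drug wells per plate.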

| Compound | growth inhibition by drug alone |
| --- | --- |
| COc1ccc(S(=O)(=O)Nc2cccnc2Nc2ccc(O)cc2)cc1 | -0.353 |
| C[C@]12CCC(=O)C=C1CC[C@@H]1[C@@H]2[C@@H](O)C[C@@]2(C)[C@H]1CC[C@]2(O)C(=O)CO [Hydrocortisone (Cortisol)] | -0.515 |
| COc1cc(OC2CCN(C)CC2)ccc1Nc1ncc2c(n1)n(C1CCCC1)c(=O)n2C | -0.524 |
| Nc1nc(F)nc2c1ncn2[C@@H]1O[C@H](CO)[C@@H](O)[C@@H]1O [Fludarabine (Fludara)] | -0.264 |
| Nc1nc(Nc2ccc(S(N)(=O)=O)cc2)nn1C(=O)c1c(F)cccc1F | -0.0601 |
| Nc1ncn([C@@H]2O[C@H](CO)[C@@H](O)[C@H]2O)c(=O)n1 [Azacitidine (Vidaza)] | -0.343 |
| COc1cc2nccc(Oc3ccc(NC(=O)NC4CC4)c(Cl)c3)c2cc1C(N)=O [E7080 (Lenvatinib)] | -0.113 |
| Nc1ccn([C@@H]2O[C@H](CO)[C@@H](O)[C@@H]2O)c(=O)n1 [Cytarabine] | -0.231 |
| Nc1cccc2c1C(=O)N(C1CCC(=O)NC1=O)C2=O (stereo not drawn) [Pomalidomide] | -0.0764 |
| CN(C)c1nc(N(C)C)nc(N(C)C)n1 [Altretamine (Hexalen)] | -0.545 |
| Cc1[nH]c(/C=C2\C(=O)Nc3ccc(S(=O)(=O)N(C)c4cccc(Cl)c4)cc32)c(C)c1C(=O)N1CCN(C)CC1 | -0.317 |
| O=C(O[C@@H]1Cc2c(O)cc(O)cc2O[C@@H]1c1cc(O)c(O)c(O)c1)c1cc(O)c(O)c(O)c1 [(-)-Epigallocatechin gallate] | -0.587 |
| CCc1c2c(nc3ccc(OC(=O)N4CCC(N5CCCCC5)CC4)cc13)-c1cc3c(c(=O)n1C2)COC(=O)[C@]3(O)CC [Irinotecan HCl Trihydrate (Campto)] | -0.259 |
| S=C(NCc1ccc2c(c1)OCO2)N1CCN(c2ncnc3c2oc2ccccc23)CC1 [Amuvatinib (MP-470)] | 0.05 |
| COc1ccc2c3n(c(=NC(=O)c4cccnc4)nc2c1OC)CCN3 | 0.0975 |
| C#Cc1cccc(Nc2ncnc3cc(OCCOC)c(OCCOC)cc23)c1 [Erlotinib HCl] | 0.656 |
| Cc1ccc(-c2cc(C(F)(F)F)nn2-c2ccc(S(N)(=O)=O)cc2)cc1 [Celecoxib] | -0.0795 |
| N#CC[C@H](C1CCCC1)n1cc(-c2ncnc3[nH]ccc23)cn1 | -0.143 |
| CCc1cncnc1N1CCN(Cc2nc3ccc(C(F)(F)F)cc3[nH]2)CC1 | -0.0601 |

| Compound | growth inhibition by drug alone |
| --- | --- |
| CCN(CC)C(=S)SSC(=S)N(CC)CC [Disulfiram (Antabuse)] | -0.227 |
| CC(C)[C@H](C(=O)Nc1ccc(C(=O)NO)cc1)c1ccccc1 | 0.935 |
| CC(=O)O[C@]1(C(C)=O)CC[C@H]2[C@@H]3C=C(C)C4=CC(=O)CC[C@]4(C)[C@H]3CC[C@@]21C [Megestrol Acetate] | 0.0472 |
| COc1cc2ncnc(Nc3cccc(Br)c3)c2cc1OC | -0.0939 |
| N#Cc1ccc(C(c2ccc(C#N)cc2)n2cncn2)cc1 [Letrozole] | -0.0878 |
| CC(=O)c1c(C)c2cnc(Nc3ccc(N4CCNCC4)cn3)nc2n(C2CCCC2)c1=O | -0.149 |
| COc1cccc2c1C(=O)c1c(O)c3c(c(O)c1C2=O)C[C@@](O)(C(=O)CO)C[C@@H]3O[C@H]1C[C@H](N)[C@H](O)[C@H](C)O1 [Doxorubicin (Adriamycin)] | 0.62 |
| CC(C)(C)c1[nH]cnc1/C=c1\[nH]c(=O)/c(=C/c2ccccc2)[nH]c1=O [NPI-2358 (Plinabulin)] | 0.941 |
| COc1cc(Nc2ncc3c(n2)-c2ccc(Cl)cc2C(c2c(F)cccc2OC)=NC3)ccc1C(=O)O [MLN8237 (Alisertib)] | 0.624 |
| O=c1[nH]cc(F)c(=O)[nH]1 [Adrucil (Fluorouracil)] | -0.6 |
| CC(C)c1ccc(Cn2ccc3c4c(N)nc(NC5CC5)nc4ccc32)cc1 | 0.639 |
| CC/C(=C(\c1ccccc1)c1ccc(OCCN(C)C)cc1)c1ccccc1 [Tamoxifen Citrate (Nolvadex)] | 0.551 |
| Cn1cc(C2=C(c3ccc(Cl)cc3Cl)C(=O)NC2=O)c2ccccc21 | -0.488 |
| c1ccc(-c2nn3c(c2-c2ccnc4cc(OCCN5CCOCC5)ccc24)CCC3)nc1 | -0.472 |
| O=C(NCCS(=O)(=O)c1ccc(C(F)(F)F)cn1)c1ccc(Cl)cc1 | -0.409 |
| Cc1ccc(S(=O)(=O)C=CC#N)cc1 | 0.12 |
| CCC1=C[C@@H]2CN(C1)Cc1c([nH]c3ccccc13)[C@@](C(=O)OC)(c1cc3c(cc1OC)N(C)[C@H]1[C@@](O)(C(=O)OC)[C@H](OC(C)=O)[C@]4(CC)C=CCN5CC[C@]31[C@@H]54)C2 [Vinorelbine (Navelbine)] | 0.949 |
| Cc1cc(Nc2cc(N3CCN(C)CC3)nc(/C=C/c3ccccc3)n2)n[nH]1 | -0.354 |
| CN(N=O)C(=O)N[C@@H](C=O)[C@@H](O)[C@H](O)[C@H](O)CO [Streptozotocin (Zanosar)] | -0.291 |
